D2 ag-1 = agonists of human D2 dopamine receptor (beta-arrestin) | P14416 | DiscoveRx PathHunter D2 beta-arrestin, luminescence, 90 min; 100% = 57 uM dopamine signal | activation, % (concentration not given with the values) | 0.084% of 360,000 active; in the data active = activation above about 40%
Target sequence (P14416 whole entry, looked up): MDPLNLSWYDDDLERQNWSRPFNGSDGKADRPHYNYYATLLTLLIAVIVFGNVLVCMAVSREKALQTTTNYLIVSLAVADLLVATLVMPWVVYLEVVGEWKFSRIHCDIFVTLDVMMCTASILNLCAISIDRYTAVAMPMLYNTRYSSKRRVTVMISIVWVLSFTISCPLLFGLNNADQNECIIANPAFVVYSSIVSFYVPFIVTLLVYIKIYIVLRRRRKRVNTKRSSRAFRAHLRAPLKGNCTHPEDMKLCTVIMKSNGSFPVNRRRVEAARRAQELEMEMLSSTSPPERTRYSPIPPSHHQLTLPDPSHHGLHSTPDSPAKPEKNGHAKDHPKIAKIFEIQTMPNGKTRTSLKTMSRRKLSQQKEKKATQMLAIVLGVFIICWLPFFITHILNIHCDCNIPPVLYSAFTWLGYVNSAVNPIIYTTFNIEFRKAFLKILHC
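Agonist mode: compounds alone added to overnight-plated D2 PathHunter cells for 90 min at 37 C, with 57 uM final dopamine (EC100) defining full response. Beta-arrestin recruitment detected by chemiluminescent reagent, read after 1 h at ambient temperature.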
D2 PAM-1 = positively modulates the human D2 dopamine receptor allosterically. potentiation, % at 10 µM. 0.34% of 340,000 active. P14416. HEK293 T-REx D2, calcium flux, EC20 dopamine potentiation;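 active = potentiation over 3 SD above the plate norm, cut at about 30% in these data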; also: 0% is about no effect
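Tetracycline-induced Hek293 Trex D2 cells, force-coupled to calcium, loaded with no-wash calcium dye. Compound added with 180 s kinetic read for agonism, then EC20 dopamine and a further 180 s read for potentiation.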
D2 PAM-2 = human D2 receptor positive allosteric modulation. P14416. DiscoveRx D2 beta-arrestin cells, luminescence, 90 min; 100% = 57 uM dopamine signal. potentiation, % (no concentration beside the values). 0.23% of 360,000 active. AID 624464; in the data active = potentiation above about 50%
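D2 cells co-treated with compound plus 50 nM dopamine (EC20) for 90 min at 37 deg C to detect potentiation. Beta-arrestin recruitment was read as enzyme-fragment luminescence after 1 h at ambient temperature. Full response was set by 57 uM dopamine.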
D2 antag = antagonists of human D2 dopamine receptor; P14416; inhibition, % at 10 µM; HEK293 TREx D2 cells, calcium flux, dopamine EC80; 2% of 340,000 active; in the data active = inhibition above about 30%; inactive = below that, where a call was filed; also: 0% is about no effect
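In this primary screen, negative modulation is detected by tracking calcium flux after an EC80 dopamine challenge in inducible HEK293 T-REx D2 cells preexposed to test compound for 180 s.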
D2 ag-2 = activates the human D2 dopamine receptor. activation, % at 2 µM. 0.53% of 340,000 active. HEK293 T-REx D2 cells, calcium flux agonist mode;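 active = activation over 3 SD above normal in the single-dose calcium agonist read, cut at about 30% in these data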; also: 0% is about no effect
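Calcium-flux readout, 1 cycle/sec over 180 s following compound pin transfer, in inducible HEK293 Trex D2 cells (force-coupled); dopamine controls included. Positive calcium responses during this window marked compounds as potential agonists.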
An asterisk follows results filed as active; ? = inconclusive; . = no result shown. The list is not random: actives were taken first. Their share in the collection is about 2.4%.

SMILES	D2 ag-1	D2 PAM-1	D2 PAM-2	D2 antag	D2 ag-2
COc1ccc(-n2nc([N+](=O)[O-])c(=NCc3cccnc3)n2O)cc1	?	-3.4	?	-10.6	-0.8
COc1ccc(-n2nc([N+](=O)[O-])c(=NCCc3ccc(OC)c(OC)c3)n2O)cc1	?	2.9	136.8*	-0.8	1.4
CCOC(=O)c1c(C)[nH]c(C)c1S(=O)(=O)NCC(=O)Nc1cccc(SC)c1	.	-3.9	.	.	-0.5
COC(=O)c1cc(C(=O)OCC(=O)NNC(=O)c2cccs2)cc([N+](=O)[O-])c1	8.1	-10.3	71.0*	-5.8	0.1
O=C(CN1CCCC1)Nc1cc(C(F)(F)F)ccc1Cl	-5.6	-19.7	-12.6	81.9*	-2.5
COc1ccc(S(=O)(=O)NC2CCCC2)cc1Br	-3.7	7.5	-7.6	30.9*	0.9
COc1cccc(CNC(=O)CCc2c(C)c3ccc(O)c(C)c3oc2=O)c1	.	-17.0	.	.	-0.8
COc1ccc2nc(N(CCN(C)C)C(=O)/C=C/c3cccs3)sc2c1	-0.7	-7.8	-19.0	0.8	-0.2
Cn1cccc1/C=N/N1CCN(c2ccccn2)CC1	4.3	-8.2	-2.9	25.4	30.5*
CCN1/C(=C/c2ccc3cc(C)ccc3[n+]2CC)Sc2cc(C)ccc21	-5.3	5.8	-1.3	34.5*	15.4
COc1ccc(-c2cc3c(=O)n(CC(=O)NCCCN4CCN(Cc5ccccc5)CC4)ncn3n2)cc1	-6.5	-31.8	-17.5	37.1*	0.7
COc1ccc(-c2noc(CN(C(=O)Cc3ccc(C)cc3)C(C)C)n2)cc1	.	10.9	.	.	.
Brc1cnc(N2CCCC2)nc1N1CCOCC1	-2.5	4.4	-2.1	34.9*	-0.3
COc1cc2[nH]c(=O)n(CCCC(=O)N(C)Cc3ccccc3)c(=O)c2cc1OC	.	-4.5	.	.	.
CC(=O)CSc1nnc(-c2ccc(S(=O)(=O)N3CCCC3)cc2)n1C	-0.5	6.0	-0.5	0.0	-1.0
COc1cccc(NC(=O)C(=O)NCCc2csc(-c3ccc(C(F)(F)F)cc3)n2)c1	.	0.8	.	.	0.2
O=C(NCc1nc(-c2ccc(Cl)cc2)no1)c1ccco1	0.3	12.4	-0.7	34.1*	0.1
CC(C)OCCCn1c(=O)c2ccccc2n2c(-c3ccc(F)cc3)nnc12	.	1.7	.	.	-1.4
C=CC(COCc1ccccc1)N(C(=O)OC(C)(C)C)S(=O)(=O)c1ccccc1Br (configuration not stated)	-0.3	7.3	-4.3	68.0*	0.9
CCOC(=O)c1ccc(-c2c(-c3cc(OC)c(OC)c(OC)c3)noc2C)cc1F	0.7	3.3	-13.7	16.4	-0.3
CCOc1ccc(CCNC(=O)c2cc3sc(CC)cc3n2C)cc1OCC	.	20.5	.	.	0.7
CC(=O)N1CCN(C(=O)c2cccc(S(=O)(=O)Nc3c(C)n(C)n(-c4ccccc4)c3=O)c2)CC1	0.9	-5.2	-14.0	51.1*	0.1
Cc1ccc(/C=C/C(=O)Oc2ccc(C#N)cc2)o1	.	2.9	.	48.4*	0.1
NC(=O)c1ccc(N2CCN(c3ccccc3F)CC2)c([N+](=O)[O-])c1	-2.6	41.4*	-4.5	-16.0	-0.1
CCN(c1ccccc1)c1ncnc2c1cnn2-c1ccc(OC)cc1	.	-11.8	.	.	-0.2
SMILES	D2 ag-1	D2 PAM-1	D2 PAM-2	D2 antag	D2 ag-2
CCOc1ccc(-n2c(=O)c3c(C)c(C)sc3n(CC(=O)N3CCC(C)CC3)c2=O)cc1	.	-5.2	.	.	-0.5
O=C(c1ccco1)N1CCCC(N2CCN(c3ccccc3F)CC2)C1 (configuration not stated)	-1.7	-10.6	-40.6	-18.4	8.4
CCOC(=O)c1c(C)oc2c1cc(NS(=O)(=O)c1ccc(C)cc1)c1ccccc12	.	-10.6	.	.	-1.2
COc1ccc(S(=O)(=O)N2CCN(C3CCN(Cc4ccccc4)CC3)CC2)cc1	-3.0	-3.8	-15.4	-17.4	0.0
O=[N+]([O-])c1nn(-c2ccc3c(c2)OCCO3)n(O)c1=NC1CCCC1	7.7	8.7	74.6*	-1.1	0.9
CCc1ccc(-c2nc(CS(=O)CC(=O)NCCCN3CCC(C)CC3)c(C)o2)cc1 (configuration not stated)	-6.9	-9.2	-24.0	30.3*	0.4
COc1cc2[nH]c(=S)nc(NCc3ccccc3)c2cc1OC	9.5	5.3	-6.2	-3.8	-1.1
C=CCSc1nc(C)c(CCCC)c(=O)[nH]1	-0.9	9.9	-0.4	-8.7	-0.2
Cc1nc2ccc(S(=O)(=O)NC(C(=O)NCc3ccco3)C(C)C)cc2s1 (configuration not stated)	-6.8	14.8	-2.4	31.5*	0.7
COc1ccc(/C(C)=N/NC(=O)c2nnn(-c3nonc3N)c2-c2ccccc2)cc1	-0.7	16.8	-4.9	5.8	31.2*
CCc1cc2c(cc3c(=O)n(CC(=O)NCCc4ccc(OC)cc4OC)nc(CC)n32)s1	.	.	.	.	-0.1
COc1ccccc1N1CCN(CCCNc2cc(=O)n(C)c(=O)n2C)CC1	-0.8	-23.5	-15.1	64.1*	57.9*
Cc1ccc(S(=O)(=O)Nc2cccc3cccnc23)cc1	-6.5	-11.4	-33.2	-15.6	-0.7
Cc1nc(Cl)sc1C(=O)Nc1ccc(Cl)cc1	-3.2	10.3	-0.8	40.2*	-0.4
COc1ccc(CC(=O)NCc2nc3cccnc3n2Cc2ccc(C)cc2)cc1OC	.	10.5	.	.	-0.8
CCCN(CCC)CCNC(=O)C1CCN(S(=O)(=O)c2cccc3nsnc23)CC1	6.0	-6.0	-13.9	37.5*	0.8
Cc1oc2c(c1C(=O)Nc1ccc(Cl)cc1F)C1=NCCN1C=N2	.	0.4	.	.	-0.4
Cc1cccc(NC(=O)c2cn(-c3ccccc3)nc2-c2ccccc2)c1	-4.6	-19.3	-26.1	40.3*	-0.6
Cc1ccc(F)cc1NC(=O)Cn1c(=O)nc(-c2ccccc2F)c2cc(Cl)ccc21	.	.	.	.	-2.9
Cc1cccc(C)c1OCC(=O)OCC(=O)c1ccc2c(c1)NC(=O)CO2	-1.4	-5.4	6.1	30.2*	0.7
O=c1c2ccccc2nnn1CSc1ccc2c(c1)OCCO2	-2.8	43.4*	10.4	-3.8	1.8
Cc1cc(C)c2nc(N3CCCC(C(=O)NCc4cccc(Cl)c4)C3)sc2c1 (configuration not stated)	.	16.4	.	.	0.1
C/C(CCc1ccccc1)=N\NC(=S)NCCc1ccccc1	3.0	30.8*	-5.6	-6.8	-0.6
FC(F)(F)c1nc(-c2ccncc2)ncc1-c1nnnn1-c1ccccc1	0.1	26.0	-6.8	58.4*	-0.3
Nc1[nH]nc2ncc3cc4ccccc4nc3c12	-2.5	-0.5	15.1	59.5*	-0.2

Bioassay records from PubChem.
